Hits are enriched below; roughly 3.6% of the tested compounds scored in any of these assays.
MITF act: activators of MITF-driven TRPM1 promoter reporter, primary screen, cell-based, SK-MEL-5, luciferase, single point; SK-MEL-5 TRPM1-promoter luciferase, 24 h; % of positive control, neutral wells = 0; activation, % at 12.5 µM; hit rate 0.75% among 300,000;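 active = mean activation of at least 80% with every replicate also reaching 80%; inconclusive = mean reaches 80% but some replicate falls short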;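 note: 0% = neutral control wells and 100% = parthenolide positive control wells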
PHOSPHO1 block: PubChem AID 1565. inhibition, % at 13.3 µM. Phosphoethanolamine/phosphocholine phosphatase (Homo sapiens), Q8TCT1. recombinant PHOSPHO1, absorbance phosphatase assay. hit rate 1.1% among 290,000; in the data active = inhibition above about 60%
Target sequence (Q8TCT1 whole entry, looked up): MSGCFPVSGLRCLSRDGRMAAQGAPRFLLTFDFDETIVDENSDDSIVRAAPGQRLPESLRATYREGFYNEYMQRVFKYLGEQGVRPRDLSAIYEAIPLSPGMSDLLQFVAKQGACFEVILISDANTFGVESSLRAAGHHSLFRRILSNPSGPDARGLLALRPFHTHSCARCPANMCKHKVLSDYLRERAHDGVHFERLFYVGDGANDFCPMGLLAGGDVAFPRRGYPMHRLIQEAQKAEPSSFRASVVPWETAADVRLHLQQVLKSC
A3G deaminase: APOBEC3G DNA deaminase inhibitors, primary screen, biochemical, fluorescence, single-stranded DNA substrate, uHTS. DNA dC->dU-editing enzyme APOBEC-3G (Homo sapiens), Q9HC16. recombinant A3G, ssDNA deamination FAM/TAMRA fluorescence. inhibition, % at 20 µM. hit rate 0.28% among 330,000;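 active = inhibition of at least 40% at 20 µM, with no more than 30% in the related APOBEC3A deaminase screen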;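 note: plate controls were DMSO wells with A3G for no effect and wells lacking A3G enzyme for full effect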
Target sequence (Q9HC16 whole entry, looked up): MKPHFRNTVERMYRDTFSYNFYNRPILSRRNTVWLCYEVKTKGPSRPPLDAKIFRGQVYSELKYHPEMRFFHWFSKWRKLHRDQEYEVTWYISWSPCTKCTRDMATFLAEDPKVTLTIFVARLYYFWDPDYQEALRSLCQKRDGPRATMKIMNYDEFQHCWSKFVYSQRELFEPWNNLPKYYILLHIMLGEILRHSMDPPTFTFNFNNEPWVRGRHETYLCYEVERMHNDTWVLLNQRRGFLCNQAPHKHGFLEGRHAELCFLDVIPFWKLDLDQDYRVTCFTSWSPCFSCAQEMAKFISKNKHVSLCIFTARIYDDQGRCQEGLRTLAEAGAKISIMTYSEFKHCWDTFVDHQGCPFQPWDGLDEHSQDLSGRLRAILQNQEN
A3A deaminase: APOBEC3A ssDNA deaminase inhibitors, primary screen, selectivity assay for APOBEC3G inhibitor project, biochemical, FAM/TAMRA oligo cleavage fluorescence. recombinant A3A, FAM/TAMRA ssDNA deamination fluorescence. hit rate 0.41% among 330,000. inhibition, % at 20 µM;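 active = at least 40% inhibition at 20 µM here, with at most 30% in a related deaminase screen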;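 note: plate controls were A3A with DMSO for no effect and wells lacking A3A enzyme for full effect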
esBAF inh: Bmi1 luciferase reporter increase in mESCs, primary screen, esBAF inhibitor project, mouse ES cells, Bmi1 luciferase knock-in, single point; 24 h; 100% = twice the neutral-well signal; reporter increase, % at 12.5 µM; hit rate 2% among 350,000; in the data active = activation above about 40%; inconclusive = no clear call, values can overlap the other calls;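 note: 0% = median of the plate's neutral control wells and 100% = double that signal; a rise in the Bmi1 reporter signal indicates esBAF inhibition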
Wnt act: Wnt/beta-catenin pathway activators, primary screen, cell-based, plate reader, single point | Wnt/beta-catenin reporter cell assay, activator | activation, % at 9.35 µM | hit rate 1.2% among 300,000 | AID 743398, 2014; in the data active = activation above about 30%, passing the limit was not always enough; inconclusive = no clear call, values can overlap the other calls;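 note: 0% = neutral control wells and 100% = positive control wells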
The depositor's hits bear a star; ? = inconclusive; . = no result given.

SMILES	MITF act	PHOSPHO1 block	A3G deaminase	A3A deaminase	esBAF inh	Wnt act
CC(=O)n1c2ccccc2c2nc3ccccc3nc21	23	44	6	-7	72*	.
Cc1cc(C)n(-c2nc(NCCCO)c3c4c(sc3n2)CCCC4)n1	17	-4	1	-1	.	.
C[C@@H]1CN([C@@H](C)CO)C(=O)c2cccc(NC(=O)c3ccc(-c4nccs4)cc3)c2O[C@H]1CN(C)S(=O)(=O)c1cccs1	.	.	.	.	-1	.
O=C(Nc1ccc2c(c1)CCC2)c1cccs1	66	40	-6	-2	.	55*
Cc1cc(OCc2ccc(C(=O)NN=C3CCCC3)cc2)ccc1Cl	27	6	-2	-2	.	46*
O=C(Nc1cccc(-c2ccc(N3CCOCC3)nn2)c1)c1ccc(Cl)cc1	84*	.	-12	-1	35	-2
c1ccc(Cn2nnc(-c3ccccc3)n2)cc1	48	-6	-1	2	44*	22
O=C(c1cccs1)N1CCn2c1nc1ccccc12	82*	-9	-1	1	36	15
O=C(CCl)c1ccc(Cc2ncc(C(F)(F)F)cc2Cl)s1	-22	77*	-5	-3	-5	-4
O=C1CCC[C@@H]2[C@H](Cc3ccccc3)[C@@H](O)C[C@@H]3CCN1[C@@H]32	0	.	.	.	-2	-1
O=C(NCc1ccccc1)c1ccc([N+](=O)[O-])cc1	.	.	.	.	.	-1
Cc1cccc(NC(=O)N2CCN(Cc3ccc(Cl)cc3)CC2)c1	-13	13	-6	-3	2	0
N#C[C@H]1[C@H](c2ccc(C3=CCCCC3)cc2)[C@H](CO)N1C(=O)CN1CCOCC1	.	.	.	.	-2	.
COc1ccc(C(=O)CC(=O)c2ccc(OC)cc2)cc1	46	.	-6	-5	4	2
O=C(Nc1cccc2ccccc12)c1ccc(Br)o1	3	-27	.	.	-14	.
COc1ccc(C(=O)NNC(=S)NC(=O)c2ccc(F)cc2)cc1Br	.	.	2	1	.	18
COC(=O)c1sccc1NC(=O)Nc1cccc(C)c1C	-6	61*	-7	-2	6	6
CC(C)CC#Cc1cnc2c(c1)C(=O)N([C@H](C)CO)C[C@H](C)[C@@H](CN(C)Cc1cccc(F)c1)O2	.	.	.	.	-13	.
CC(=O)Nc1nonc1NC(=O)c1ccc(C(C)(C)C)cc1	.	-3	0	0	32	55*
COCC(=O)Nc1ccc2c(c1)OC[C@@H](C)N(Cc1ccccc1OC)C[C@@H](C)[C@H](OC)CN(C)C2=O	.	.	.	.	-2	.
O=C(/C=C/c1ccco1)NC(=S)Nc1ccccc1O	48	-92	9	14	.	3
C[C@@H]1CN([C@H](C)CO)C(=O)c2cccc(NS(=O)(=O)c3ccc(F)cc3)c2O[C@@H]1CN(C)S(=O)(=O)c1cccs1	.	.	.	.	-1	.
CCCC(=O)c1ccc(N2CCCCC2)c(F)c1	78	-1	-5	0	.	?
CC(C)(C)c1csc(N/N=C/c2cccnc2)n1	58	-6	-8	-1	34*	12
CC(=O)c1sc(NC(=O)c2ccccc2F)nc1-c1ccccc1	88*	12	-3	-7	.	0
SMILES	MITF act	PHOSPHO1 block	A3G deaminase	A3A deaminase	esBAF inh	Wnt act
CSc1nc2ccc3nc(NC(=O)c4ccccc4)sc3c2s1	42	-21	-7	-5	50*	28
COC(=O)c1sc(NC(=O)c2c(-c3ccccc3)noc2C)nc1C	7	66*	-7	-2	2	1
COc1ccc(N2CC(NC(=O)NC(C)(C)C)CC2=O)cc1 (stereo unspecified)	-10	-9	-1	-1	.	-3
COc1ccc(-c2noc(-c3ccc4c(c3)OCO4)n2)cc1	87*	26	1	1	.	21
NC(=O)c1c(NC(=O)c2ccccc2F)sc2c1CCCC2	18	34	-1	-8	65*	-1
O=C(Nc1ccc(SC(F)F)cc1)c1ccccc1F	80	-7	-5	2	.	17
C[C@@H](NC(=O)C[C@H]1C=C[C@@H](NS(=O)(=O)c2cccc(F)c2)[C@@H](CO)O1)c1ccccc1	.	.	.	.	0	.
Cc1ccccc1NC(=O)CCNS(=O)(=O)c1ccc2c(c1)CCC(=O)N2	-4	62*	-8	-4	-2	-2
O=C(Cc1ccncc1)NCC[C@H]1CC[C@@H](NC(=O)C2CCCC2)[C@@H](CO)O1	.	.	.	.	0	.
CCc1nnc(NC(=O)Cn2c(=O)oc3ccccc32)s1	5	16	-3	0	-9	1
C[C@]12C[C@H](O)[C@@H]3c4ccc(O)cc4CCC3[C@@H]1CCC2=O (stereo partly specified)	11	37	-1	0	-1	-1
CCC(=O)N1[C@H](CO)[C@@H](c2ccc(-c3ccccc3)cc2)[C@@H]1CNC(=O)COC	.	.	.	.	1	.
COc1ccc(CN2CCC(n3nccc3NC(=O)C3CCCC3)CC2)cc1	-7	61*	-3	-1	-5	4
CC(=NC1CCCCC1)C1=C(O)c2ccccc2C1=O	90*	-9	-6	-6	14	?
COc1ccc2[nH]c3c(=O)n(CCc4ccccc4)cnc3c2c1	63	12	-7	0	.	37*
COCCSc1ccccc1C(=O)Nc1ccc([N+](=O)[O-])cc1OC	-9	64*	31	2	.	1
COc1ccc(Cl)cc1-c1n[nH]c(=S)n1C	-1	85*	39	-6	5	.
COc1cccc2sc(Nc3nnc(-c4ccc(F)cc4)o3)nc12	-14	-46	10	10	23	-7
CCC(Sc1ccccc1C(=O)O)C(=O)O (stereo unspecified)	0	15	4	10	.	4
S=C(Nc1ccc2[nH]ccc2c1)NC1CCCCC1	59	12	-13	-5	66*	29
O=C(NCC1CCCN1S(=O)(=O)c1cccs1)C(=O)Nc1ccccc1Cl (stereo unspecified)	29	.	-10	-4	51*	4
CCCN1CCC(=O)N([C@H](CSc2ccc(Br)cc2)c2ccccc2)CC1	89*	4	-4	0	51*	20
